Measured values as given in PubChem BioAssay (EPA / NIEHS).
Values joined by “and” are separate entries in the source; they are usually repeats but may differ in a detail not shown here. Equal values may be shown once. Results filed as inconclusive are left out. Some structures have more than one record in an assay (separate samples or runs), and their calls can disagree. Active and inactive are the calls of the source. How the source made its calls, unless noted: active means hit-call score of the fitted dose curve at least 0.9, where 1 is the maximum; inactive means score below 0.9.

Key:
[1] = CCTE_Shafer_MEA_acute_AB: CCTE's Alamar Blue Assay for Cytotoxicity in the Neural Acute Assay, Shafer Lab (AID 2284069; active means hit-call score of the fitted dose curve at least 0.9, where 1 is the maximum;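 further: active compounds lower the viability signal compared with DMSO wells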)
Outline: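 Resazurin reduction (CellTiter Blue, 1:6 in fresh medium) read at ex 544/em 590 nm marks viability loss relative to DMSO. Cells: primary rat cortical neuron networks on microelectrode arrays, treated after baseline recording at 13 or 15 days in vitro.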

[2] = CCTE_Shafer_MEA_acute_LDH: CCTE's Lactate Dehydrogenase Assay for Cytotoxicity in the Neural Acute Assay, Shafer Lab (AID 2284086; active means hit-call score of the fitted dose curve at least 0.9, where 1 is the maximum;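 further: active means LDH release rises above DMSO vehicle level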)
Outline: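 Primary rat cortical neurons on 48-well MEA plates, treated on day 13 or 15 post-plating. After the 40-min recording with compound, medium LDH release was read by absorbance at 490 nm. Gain of signal was fitted against DMSO negative control.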

[3] = CCTE_Shafer_MEA_dev_network_spike_peak: CCTE's Neural Network Formation Assay for Mean Number of Electrodes in Network Spike, Shafer Lab (AID 2284049);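 on AC50: fitted for loss of signal meaning fewer electrodes in network spikes than DMSO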
Outline: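 Continuous 12-day exposure of rat cortical cultures, starting at plating, on MEA plates. Endpoint: electrodes participating in network-spike peaks, AUC across DIV 5–12, DMSO as negative control.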

[4] = system: DIO2 (gene 1734); test: CCTE_GLTED_hDIO2: CCTE's human Deiodinase 2 (DIO2) Inhibition Assay, Great Lakes Toxicology and Ecology Division (GLTED) Lab (AID 2284050; active means hit-call score of the fitted dose curve at least 0.9, where 1 is the maximum)
Outline: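 Cell-free human DIO2 enzyme was incubated with test chemical for 3 h; iodide liberated from substrate was then quantified by the Sandell-Kolthoff reaction (absorbance), run in triplicate. Loss of signal versus DMSO baseline indicated inhibition.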

[5] = CCTE_Shafer_MEA_dev_spike_duration_mean: CCTE's Neural Network Formation Assay for Mean Spike Duration, Shafer Lab (AID 2284051);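 further: mean network spike duration pooled as area under curve over DIV 5 to 12 recordings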;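 on AC50: potency for a decrease in mean network spike duration versus DMSO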
Outline: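 Spontaneous activity was recorded on days 5, 7, 9 and 12 from rat cortical cultures grown on microelectrode arrays and dosed continuously from day 0, with media and compound renewed after the DIV 5 and 9 recordings. Network-spike duration was collapsed by area under the curve.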

[6] = CCTE_Shafer_MEA_dev_network_spike_duration_std: CCTE's Neural Network Formation Assay for Standard Deviation of Network Spike Duration, Shafer Lab (AID 2284052);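 further: hits are decreases in network spike duration SD versus DMSO vehicle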
Outline: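 Network spike duration variability was collapsed across recordings on days 5, 7, 9 and 12 by trapezoidal area-under-curve and fitted downward against DMSO. Cultures were rat cortical neurons on PEI-coated MEA plates, dosed continuously from plating, refed with compound DIV 5/9.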

[7] = CCTE_Shafer_MEA_dev_per_network_spike_spike_number_mean: CCTE's Neural Network Formation Assay for Mean Number of Spikes in a Network Spike, Shafer Lab (AID 2284053);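 on AC50: fitted as decrease in spikes per network spike relative to DMSO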
Outline: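 Mean spike count within each network spike, taken in a 0.05 s window at its peak, was recorded on days 5, 7, 9 and 12 and integrated as trapezoidal area under the curve. Rat cortical cultures on MEA plates received continuous compound from day 0, refreshed at medium changes on DIV 5 and 9.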

[8] = CCTE_Shafer_MEA_dev_per_network_spike_spike_percent: CCTE's Neural Network Formation Assay for Percent of Spikes in a Network Spike, Shafer Lab (AID 2284054)
Outline: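 Primary rat cortical neurons on 16-electrode MEA wells (PEI-coated, laminin at plating), exposed from day 0 with renewal at DIV 5 and 9; spikes within 0.05 s of network-spike peaks over total spikes, AUC across days 5, 7, 9, 12.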

[9] = system: DIO3 (gene 1735); test: CCTE_GLTED_hDIO3: CCTE's human Deiodinase 3 (DIO3) Inhibition Assay, Great Lakes Toxicology and Ecology Division (GLTED) Lab (AID 2284055; active means hit-call score of the fitted dose curve at least 0.9, where 1 is the maximum;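 further: potency is for inhibition seen as loss of released iodide signal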)
Outline: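 Cell-free assay with human DIO3 enzyme produced by adenovirus expression; enzyme incubated with test chemical for 3 hours. Liberated iodide then measured by Sandell-Kolthoff absorbance; loss of signal versus DMSO baseline indicates inhibition, run in triplicate.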

[10] = CCTE_Shafer_MEA_dev_LDH: CCTE's Lactate Dehydrogenase Assay for Cytotoxicity in the Neural Network Formation Assay, Shafer Lab (AID 2284068; active means hit-call score of the fitted dose curve at least 0.9, where 1 is the maximum;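 further: exposure for twelve days from plating with re-dosing on DIV 5 and 9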)
Outline: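 Primary rat cortical neurons were cultured on PEI-coated MEA plates and exposed from plating through day 12, with compound renewed at medium changes on DIV 5 and 9. LDH activity was read spectrophotometrically; loss of signal versus DMSO indicates reduced viability.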

[11] = CCTE_Shafer_MEA_dev_mutual_information_norm: CCTE's Neural Network Formation Assay for Mutual Information Normalization, Shafer Lab (AID 2284091);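 on AC50: mutual information between electrodes summarised as area under curve across four recording days; potency is for a decrease in mutual information relative to DMSO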
Outline: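 Rat cortical cultures, 48-well MEA, continuous exposure DIV 0–12 with full media/compound change DIV 5 and 9. Readout: inter-electrode mutual information, AxIS adaptive spike detection; AUC across DIV 5/7/9/12 recordings; DMSO baseline, negative fitting direction.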

[12] = CCTE_Shafer_MEA_dev_correlation_coefficient_mean: CCTE's Neural Network Formation Assay for Mean Correlation Coefficient, Shafer Lab (AID 2284093);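 on AC50: well mean pairwise spike train correlation integrated as AUC over recording days 5 to 12; potency fitted for loss of correlation relative to DMSO vehicle wells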
Outline: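 Primary rat cortical neurons on PEI-coated 48-well MEA plates (16 electrodes/well) were exposed from plating day 0 through DIV12, with compound renewed at DIV5 and 9. Pairwise spike correlations were averaged per well; trapezoidal AUC across DIV5, 7, 9, 12.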

[13] = IUF_NPC1b_proliferation_BrdU_72hr: Leibniz Research Institute for Environmental Medicine (IUF) 72-hour Neural Progenitor Cell Bromodeoxyuridine (BrdU) Proliferation Assay (NPC1b) (AID 2284207)
Outline: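 hNPC spheres (primary, GW 16-19 fetal cortex), single sphere/well, EGF+FGF medium; 72 h compound, no renewal; BrdU pulse last 16 h; luminescent ELISA; activity vs DMSO baseline; growth-factor withdrawal as positive control.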

[14] = IUF_NPC1a_proliferation_area_72hr: Leibniz Research Institute for Environmental Medicine (IUF) 72-hour Neural Progenitor Cell Proliferation Area Assay (NPC1a) (AID 2284208)
Outline: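 Proliferation is scored as sphere area gain in primary human fetal neural progenitors treated for 72 h in EGF/FGF-containing medium. Viability, LDH and BrdU readouts come from the same wells.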

[15] = IUF_NPC1_viability_72hr: Viability Assessment at 72 hours in the Leibniz Research Institute for Environmental Medicine (IUF) Neural Progenitor Cell Proliferation Assay (NPC1) (AID 2284209)
Outline: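 Human fetal-cortex neural progenitor spheres (0.25–0.35 mm, one per well) grown in EGF/FGF proliferation medium at 37C, pH 7.2-7.6, exposed 72 h without renewal; viability read as alamar blue resazurin-to-resorufin fluorescence relative to DMSO.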

[16] = CCTE_Mundy_HCI_Cortical_Synap_Neur_Matur_BPCount: CCTE's Synaptogenesis and Neurite Maturation Assay in rat cortical cells for Branch Point Count, Mundy Lab (AID 2284211)
Outline: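 Branch point number is quantified by automated imaging of fluorescently labelled neurites and synapses in rat primary cortical neurons exposed from DIV 7 to DIV 12. Activity is analysed relative to DMSO negative control.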

[17] = UKN5_HCS_SBAD2_cell_viability: Viability Assessment in the University of Konstanz (UKN) Leist Lab Neurite Outgrowth Assay in human iPSC-derived immature Dorsal Root Ganglia Neurons (UKN5) (AID 2284056)
Outline: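 iPSC-derived immature peripheral neurons (SBAD2) seeded on Matrigel with CHIR99021, SU5402 and DAPT, dosed 1 h later for 24 h. Viability from Hoechst H-33342 and calcein-AM live staining, high-content imaging; bidirectional fit versus DMSO.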

[18] = UKN5_HCS_SBAD2_neurite_outgrowth: University of Konstanz (UKN) Leist Lab Neurite Outgrowth Assay in human iPSC-derived immature Dorsal Root Ganglia Neurons (UKN5) (AID 2284070); conditions: actives raise or lower the signal
Outline: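 Human iPSC-derived immature DRG neurons (SBAD2) on Matrigel with CHIR99021 (1.5 uM), SU5402 (5 uM), DAPT (5 uM); compounds added 1 h post-seeding for 24 h. Calcein-AM neurite area imaged; bidirectional fit vs DMSO.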

[19] = UKN2_HCS_IMR90_neural_migration: University of Konstanz (UKN) Leist Lab Neural Crest Cell Migration Assay in human induced IMR90 Pluripotent Stem Cells (UKN2) (AID 2284204); conditions: actives raise or lower the signal
Outline: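 iPSC-derived IMR90 neural crest cells on PLO/laminin/fibronectin were seeded around silicone stoppers; after stopper removal, migration in N2-S medium with EGF and FGF ran 24 h before 24 h chemical exposure. Calcein-AM/Hoechst high-content imaging; bidirectional fit versus DMSO.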

[20] = UKN4_HCS_LUHMES_neurite_outgrowth: University of Konstanz (UKN) Leist Lab Neurite Outgrowth Assay in human LUHMES cells (UKN4) (AID 2284206); conditions: actives raise or lower the signal
Outline: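 LUHMES neuronal precursors differentiated 2 days, replated without cAMP/GDNF, then exposed to chemicals for 24 h. Neurite area imaged by high-content microscopy after calcein-AM staining; Hoechst H-33342 marks viability. Bidirectional fit versus DMSO.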

Measured: AC50

C=CCOC(Cn1ccnc1)c1ccc(Cl)cc1Cl (configuration not stated)
inactive: [1] | [2]

CCNc1nc(N)nc(Cl)n1
inactive: [1] | [2]

Oc1ccc(C(c2ccc(O)cc2)C(Cl)(Cl)Cl)cc1
active: [3] 12.9 µM | [4] 100 µM | [5] 4.75 µM | [7] 3.73 µM | [9] 143 µM
inactive: [6] | [8] | [10] | [2] | [11] | [12]

O=C(Nc1ccc([N+](=O)[O-])cc1Cl)c1cc(Cl)ccc1O
inactive: [1] | [2]

CC(C)(c1ccc(O)cc1)c1ccc(O)cc1
active: [3] 20.8 µM | [5] 15 µM | [7] 15 µM | [8] 6.65 µM | [11] 1.95 µM | [13] 4.92 µM
inactive: [3] | [5] | [6] | [7] | [8] | [10] | [1] | [2] | [11] | [12] | [14] | [15]

OB(O)O
inactive: [3] | [5] | [6] | [7] | [8] | [1] | [2] | [11] | [12]

COCCO
inactive: [3] | [5] | [6] | [7] | [8] | [10] | [11] | [12]

CC1(C)C(C=C(Cl)Cl)C1C(=O)OCc1cccc(Oc2ccccc2)c1 (configuration not stated)
active: [3] 23.2 µM and 9.11 µM | [5] 21.3 µM and 10.1 µM | [7] 17.3 µM and 10.1 µM | [8] 22.2 µM and 5.34 µM | [10] 22.6 µM and 9.58 µM | [11] 15 µM and 5.01 µM | [12] 15 µM and 5.33 µM | [16] 8.52 µM
inactive: [6] | [2]

S=C([S-])NCCNC(=S)[S-].[Mn+2]
active: [17] 7.5 µM | [18] 4.28 µM | [19] 14.2 µM | [20] 2.16 µM
not listed: [1] | [2] | [4] | [7] | [9] | [16]
inactive: all other assays above

N#CSCSc1nc2ccccc2s1
inactive: [1] | [2]

CCOC(=O)C(C)Oc1ccc(Oc2nc3ccc(Cl)cc3o2)cc1 (configuration not stated)
active: [4] 44.6 µM | [9] 15.3 µM

CSC(=O)c1cccc2nnsc12
active: [13] 0.796 µM
not listed: [1] | [4] | [9] | [10] | [17] | [18] | [19] | [20]
inactive: all other assays above

CCCCC(CC)CN1C(=O)C2C3C=CC(C3)C2C1=O (configuration not stated)
inactive: [3] | [5] | [6] | [7] | [8] | [10] | [1] | [2] | [11] | [12]
